This is part of a sample that, as a whole, favours compounds with a hit. Of some 83,000 tested, about 20% had one in any assay.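 Growth was measured after 48 h exposure to one concentration of compound in 96-well plates. Values under 10 count as active.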 Unmarked numbers belong to inactive results. Activity calls are given as the source filed them.

The values below come from PubChem BioAssay (NCI).

Common to all, as to assay: NCI-60 one-dose screen, 48 h (100 = growth as untreated, 0 = no growth, -100 = all killed)
What all share (conditions): 10 µM unless noted

Experiment [1] concerns HCT-15 colon.
The test system of experiment [2] is HT29 colon.
Experiment [3] relates to SNB-75 CNS.
The subject of experiment [4] is SNB-19 CNS.
Experiment [5] relates to U251 CNS.
Experiment [6] relates to PC-3 prostate.
In experiment [7] the test system is SK-MEL-5 melanoma.
Experiment [8] concerns UACC-62 melanoma.
The subject of experiment [9] is SK-MEL-28 melanoma.

In the case of `Cc1cc2nc3c4cc(Cl)ccc4n(CCN(C)C)c3nc2cc1C`, the growth is -25.1% (active) in experiment [1]; 1% (active) in experiment [2]; 26.3% in experiment [3]; 15.4% in [4]; 12.3% in experiment [5]; 27.2% in experiment [6]. Moreover, the growth in experiment [7] was 41%; in experiment [8], -70.7% (active); in [9], -59.3% (active).
Take `C#Cc1cccc(NC(=O)C2CCCN(C(=O)CCl)C2)c1` (stereo not given): the growth in [1] was 25.2% [8.25 µM]; in [2], 83.9% [8.25 µM]; in [3] it was 91.9% [8.25 µM]; in experiment [4], 85.7% [8.25 µM]; in [5], 72% [8.25 µM]; in experiment [6], 96.2% [8.25 µM]. In addition, the figures for the growth in [7], in experiment [8] and in experiment [9] were 19.4% [8.25 µM], 44.2% [8.25 µM] and 102% [8.25 µM], respectively.
On to `C=C(C)[C@@H]1CC[C@]2(c3nnc(-c4ccncc4)o3)CC[C@]3(C)[C@H](CC[C@@H]4[C@@]5(C)CCC(=O)NC(C)(C)[C@@H]5CC[C@]43C)[C@@H]12`, for which the growth was 100% in [1]; 99.6% in experiment [2]; 93.7% in [3]; 92.5% in [4]; 96% in experiment [5]; 69.5% in experiment [6]. Moreover, the growth in [7] is 90.1%; in [8], 79.7%; in experiment [9], 109%.
As for `Clc1ccc2[nH]cc(-c3nc(-c4c[nH]c5ncccc45)cs3)c2c1`, the growth in experiment [1] was 1.33% (active); in experiment [2] it was 16.1%; in experiment [3], 56.8%; in experiment [4], 65.1%; in experiment [5], 34.6%; in [6], 39.2%. The values for the growth in experiment [7], in experiment [8] and in experiment [9] were 64.9%, 44.2% and 85.9%, respectively.
Turning to `Cc1oc(-c2ccccc2Cl)cc1C(=O)Nc1ccc(S(N)(=O)=O)cc1`, the growth in experiment [1] was 103%; in [2], 108%; in [3] it was 89.9%; in experiment [4], 99.1%; in experiment [5] it was 94.9%; in experiment [6], 107%. In addition, the growth in [7] is 97.3%; in experiment [8] it was 95.8%; in experiment [9] it was 101%.
For `COc1ccc(-c2cc(/C=C/C(=O)c3ccc(N)cc3)[nH]n2)cc1`, the growth is 17% in experiment [1]; 10.4% in [2]; -0.764% (active) in experiment [3]; 27.6% in experiment [4]; 14.4% in experiment [5]; 26.4% in experiment [6]. Also, the figures for the growth in [7], in experiment [8] and in experiment [9] were 23.9%, 24.7% and 34.6%, respectively.
Turning to `NCCNc1nc(-c2ccccc2)nc2nc(-c3ccccc3)oc12`, the growth in [1] was 70%; in experiment [2], 71.6%; in experiment [3] it was 61.9%; in [4] it was 89.8%; in experiment [5], 70.3%; in experiment [6], 80.4%. Moreover, the growth was 89.2% in experiment [7], 99.9% in experiment [8] and 103% in experiment [9].
In the case of `N#CC1=C(N)Oc2ccc3ccccc3c2C1c1ccccc1` (stereo not given), the growth is 19.5% in experiment [1]; 17.7% in [2]; -16.3% (active) in [3]; 29.5% in [4]; 32.5% in [5]; 40.6% in experiment [6]. Further, the growth in experiment [7] is 25.7%; in experiment [8], 18.6%; in experiment [9] it was 54.6%.
On to `COc1ccc(/C=C(\C#N)c2cc3ccccc3n2S(C)(=O)=O)cc1`, for which the growth in experiment [1] is 46.4%; in experiment [2], 102%; in experiment [3], 73.1%; in experiment [4], 82.3%; in [5], 96.8%; in [6] it was 80.2%. The growth was 87.8% in experiment [7], 58.1% in experiment [8] and 82.5% in experiment [9].
On to `N=C(N)c1ccc(-c2ccc(-c3cc(F)cc(F)c3)o2)nc1`, for which the growth in [1] is 77.4%; in experiment [2] it was 26.2%; in experiment [3] it was 72.1%; in experiment [4] it was 93.2%; in experiment [5] it was 85.9%; in experiment [6], 82.4%. The figures for the growth in experiment [7], in experiment [8] and in [9] were 88.7%, 96.3% and 98.7%, respectively.
For `Nc1c2c(nc3ccc(Br)cc13)CC(c1ccccc1)CC2=O` (stereo not given), the growth in [1] is 21.9%; in experiment [2], 15.7%; in experiment [3], -1.66% (active); in [4], 37%; in experiment [5], 41.8%; in [6], 40.4%. For the same molecule, the growth in experiment [7] is 20.1%; in [8], 38.1%; in experiment [9], 55.5%.
Turning to `Cc1ccsc1-c1ccc2c(c1)COC2(CCCN(C)C)c1ccc(F)cc1` (stereo not given), the growth in experiment [1] is 29%; in [2], 17%; in experiment [3], 34.9%; in experiment [4] it was 67.9%; in experiment [5], 21%; in experiment [6] it was 45.6%. Also, the growth in experiment [7] is 0.45% (active); in experiment [8], 44.9%; in experiment [9], 42.5%.
Consider `Cc1nc([P+](c2ccccc2)(c2ccccc2)c2ccccc2)c(Sc2sc(-c3ccccc3)nc2[P+](c2ccccc2)(c2ccccc2)c2ccccc2)o1`, for which the growth in experiment [1] was 30.2%; in experiment [2], 4.54% (active); in experiment [3] it was -3.87% (active); in [4], 16.2%; in experiment [5], 14.3%; in [6] it was 3.44% (active). Further, the results for the growth in [7], in [8] and in [9] were -17.1% (active), 19.2% and 54.5%, respectively.
Take `COc1ccc2c(c1)C/C(=C\c1cc(-c3cc(OC)c(OC)c(OC)c3)n[nH]1)C2=O`: the growth is 91.1% in [1]; 89.3% in experiment [2]; 78.4% in experiment [3]; 91.9% in experiment [4]; 92.3% in experiment [5]; 56% in experiment [6]. The growth in [7] is 75.5%; in experiment [8], 88.1%; in [9] it was 99.3%.
Take `Cc1ccc(Cc2cnc(NC(=O)/C=C/c3cccc(C)c3)s2)cc1`: the growth in [1] is 7.04% (active); in [2], 0.0384% (active); in [3], -23.6% (active); in experiment [4], 13.4%; in experiment [5], 9.32% (active); in [6] it was 30.3%. The growth in experiment [7] was 12.6%; in [8], 16.3%; in [9] it was 50.3%.
Take `CC1(C)C(=O)/C(=C\c2ccccn2)C[C@]2(C)[C@H]3CC[C@@H]4[C@@H](C(=O)/C=C/c5ccccn5)CC[C@@]4(C)[C@]3(C)CC[C@@H]12`: the growth in experiment [1] was -31% (active); in experiment [2], -13.6% (active); in [3], -3.97% (active); in experiment [4] it was 4.66% (active); in experiment [5], -80.5% (active); in experiment [6], 9.61% (active). Besides, the figures for the growth in experiment [7], in experiment [8] and in experiment [9] were -82.5% (active), -54.2% (active) and -32.1% (active), respectively.
For `O=C1C(=O)N(CCCCn2cc(-c3ccccc3)nn2)c2ccccc21`, the growth in experiment [1] was 105%; in experiment [2], 112%; in [3], 95%; in experiment [4], 99.7%; in experiment [5], 107%; in experiment [6] it was 94.3%. The growth in experiment [7] is 100%; in [8] it was 95.7%; in [9], 113%.
As for `NC(N)=N/N=C/c1ccc(-c2ccc(-c3ccc(Cl)cn3)s2)cc1`, the growth in experiment [1] is -4.03% (active); in experiment [2] it was 11.9%; in [3] it was 88.9%; in experiment [4] it was 94.2%; in experiment [5] it was 20.6%; in [6], -42.3% (active). Moreover, the growth in [7] was 91.6%; in experiment [8], 99.1%; in [9], 99.2%.
As to `COc1cc2nc(Cl)nc(Nc3cccc(C(=O)/C=C/c4ccc(Cl)cc4)c3)c2cc1OC`, the growth in experiment [1] was 2.93% (active); in experiment [2], 19.6%; in [3], 81.3%; in experiment [4], 54.6%; in [5], 50.7%; in [6], 56%. For the same molecule, the figures for the growth in experiment [7], in experiment [8] and in experiment [9] were 83.9%, 62.8% and 74.2%, respectively.
As for `O=C1NC(=Nc2ccc(S(=O)(=O)Nc3nccs3)cc2)S/C1=C\c1coc2ccccc2c1=O`, the growth in [1] was 104%; in [2], 97.6%; in [3] it was 55.9%; in [4] it was 98.5%; in experiment [5], 102%; in experiment [6], 95%. The growth in [7] was 103%; in [8], 99.5%; in experiment [9], 111%.
